Dicer inh = inhibitors of Dicer pre-microRNA processing, primary screen, biochemical, cat-ELCCA, chemiluminescence; z-score at 25 µM; hit rate 6% among 47,000; Endoribonuclease Dicer (Homo sapiens), Q9UPY3; cat-ELCCA pre-miR-21 Dicer processing; stronger effect = higher value; in the data active means z-score above about 3, passing the limit was not always enough;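 further: higher signal means more uncleaved substrate so more Dicer inhibition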
Large screens that a line does not name were inactive. Many of the other results were omitted from the sample, so hits are more common in it than they were.

O=C(/C=C1/NCCS1)c1ccc(Cl)cc1	Dicer inh 3.8
O=[N+]([O-])c1ccc(CSc2ncc(C(F)(F)F)cc2Cl)cc1	none
COc1cccc(/C=C2\SC(=S)NC2=O)c1OC	none
O=C(NC(=S)Nc1ccccc1Cl)c1cnn2c(C(F)(F)F)cc(C(F)(F)F)nc12	none
NC1=NC(c2ccc(O)c(O)c2)n2c(nc3ccccc32)N1 (stereo unspecified)	none
Fc1c(CN2CCOCC2)cccc1CN1CCOCC1	none
CSc1scc(Cl)c1S(=O)(=O)C(C)C	Dicer inh 13.7
Cc1ccc(CNc2ccc(N3CCOCC3)cc2)s1	Dicer inh 4
CCc1ccccc1CSc1nc(C)cc(C)c1C#N	none
Cc1cccc(NC(=S)N/N=C\c2cccc3ccccc23)c1C	none
Oc1ccccc1C1=NN2C(C1)c1cc(Cl)ccc1OC2c1cccnc1 (stereo unspecified)	none
N#Cc1c(C(F)(F)F)cc(-c2ccccc2)nc1S/C=C(\O)c1cc2ccccc2o1	none
CC(C)n1c(NCCO)nc2ccccc21	none
Cc1cc(C)c(S(=O)(=O)Oc2ccc(C3SCCS3)cc2)c(C)c1	none
Nc1nc2c(-c3ccc([N+](=O)[O-])cc3)nnn2c2ccccc12	Dicer inh 3.9
CCc1c(C(=O)OC)nn(-c2ccc(OC)cc2)c(=O)c1C#N	none
Cc1[nH]c2ccc(Cl)cc2c(=O)c1CN1CCCC(C)C1 (stereo unspecified)	none
CCOC(=O)c1noc(C)c1-c1csc(-c2ccc(Cl)cc2)n1	none
Cc1ccccc1COc1ncnc2cc(Cl)ccc12	none
C=CCOc1ccc(C2/C(=C(\O)c3ccc(OC)cc3)C(=O)C(=O)N2Cc2cccnc2)cc1 (stereo unspecified)	none
CCOC(=O)C(C)N(Cc1ccccc1)C(=O)Nc1ccc(Cl)cc1 (stereo unspecified)	none
COc1ccc(C2CC(=O)C3=C(C2)Nc2ccccc2NC3c2coc3ccc(Cl)cc3c2=O)cc1 (stereo unspecified)	none
Cc1ccc(C(=O)C2C(=O)c3ccccc3C2=O)cc1	none
O=C(O)c1cccc(Cn2cnc([N+](=O)[O-])n2)c1	none
O=C1CSc2nc(-c3ccccc3)c(-c3ccccc3)n21	none
CN(CCc1ccccn1)Cc1ccccc1F	none
CSC(SC)=C(C#N)S(=O)(=O)c1ccc(Cl)cc1	Dicer inh 3.16
COc1cccc2c1OC(c1cccc(F)c1)N1N=C(c3ccccc3O)CC21 (stereo unspecified)	Dicer inh 6.97
CC1CCc2c(sc3nnn(CC(=O)OC(C)C)c(=O)c23)C1 (stereo unspecified)	none
CC(NC(=O)c1nn2c(c1Cl)NC(c1ccccc1)CC2C(F)(F)F)c1ccccc1 (stereo unspecified)	none
CC(C)NC(=O)O/N=C(\N)Cc1cccc2ccccc12	none
CCCCN1C(=O)C(NC(C)=O)c2cc(C)cc(C)c21 (stereo unspecified)	none
CCN(CC)CCn1c(NCc2ccccc2Cl)nc2ccccc21	none
CCCOc1ccccc1C1C(C(=O)OC(C)C)=C(C)Nc2nnnn21 (stereo unspecified)	none
O=C(NC(=S)Nc1ccccc1Cl)c1ccccc1	none
C=CCn1c(Sc2c3c(c(C#N)c4nc5ccccc5n24)CCCC3)nnc1-c1ccccc1	none
O=C(Nc1ccccc1)c1cc2sccc2s1	none
CC(=O)Nc1cc(C)c(Br)cc1[N+](=O)[O-]	none
COc1ccc(C2Nc3ccc(C(=O)c4ccccc4)cc3NC3=C2C(=O)CCC3)cc1OC (stereo unspecified)	none
O=C(Nc1ccc(Cl)cc1)Nc1cc(Cl)sc1Cl	Dicer inh 4.7
Cc1cc(OCOc2ccc(Cl)c(C)c2)ccc1Cl	none
CCOC(=O)c1cc2c(C(F)(F)F)nn(C)c2s1	none
Cc1cc(C(=O)NNC(=O)Nc2ccc(F)cc2F)nn1C(C)(C)C	none
O=C1OC(c2ccccc2)=N/C1=C\c1ccc(/C=C2\N=C(c3ccccc3)OC2=O)cc1	none
N#Cc1c(-c2ccccc2)nc(SCc2ccccc2Cl)[nH]c1=O	none
CC(C1CC1)N(C(=O)CCC(=O)O)c1ccccc1 (stereo unspecified)	none
CCOc1c(N2CCOCC2)c(=O)c1=O	none
CC1(C(=O)O)NC(c2ccc(O)cc2O)C2C(=O)N(c3ccc(Br)cc3)C(=O)C21 (stereo unspecified)	Dicer inh 5.01
CC(C)(C)OC(=O)NCCNC(=S)NC1CCCCC1	none
COc1ccc(C2=NN3C(C2)c2cc(OC)ccc2OC3c2cccnc2)cc1 (stereo unspecified)	Dicer inh 4.8
COc1ccccc1NC1=C(C(=O)c2ccccc2)N(C)S(=O)(=O)c2ccccc21	none
Cc1c(-c2ccnn2S(=O)(=O)c2ccccc2F)sc2ccccc12	none
CCOC(=O)c1ccc([N+](=O)[O-])c(C)c1	none
